Source: PubChem BioAssay AID624054 (National Center for Advancing Translational Sciences (NCATS), 2012)
Active and inactive are the calls of the source.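 How the source made its calls: active means IC50 at or below 10 µM; inconclusive means IC50 above 10 µM but below 20 µM; inactive means IC50 of 20 µM or more.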

target: Neuropeptide S receptor (Homo sapiens) (UniProt Q6W5P4); experiment: Robust Characterization of cAMP Signal Transduction for Antagonists of the Neuropeptide S Receptor: SAR; conditions: CHO-NPSR cells, NPS-stimulated cAMP, TR-FRET
Sequence (Q6W5P4 whole entry, looked up): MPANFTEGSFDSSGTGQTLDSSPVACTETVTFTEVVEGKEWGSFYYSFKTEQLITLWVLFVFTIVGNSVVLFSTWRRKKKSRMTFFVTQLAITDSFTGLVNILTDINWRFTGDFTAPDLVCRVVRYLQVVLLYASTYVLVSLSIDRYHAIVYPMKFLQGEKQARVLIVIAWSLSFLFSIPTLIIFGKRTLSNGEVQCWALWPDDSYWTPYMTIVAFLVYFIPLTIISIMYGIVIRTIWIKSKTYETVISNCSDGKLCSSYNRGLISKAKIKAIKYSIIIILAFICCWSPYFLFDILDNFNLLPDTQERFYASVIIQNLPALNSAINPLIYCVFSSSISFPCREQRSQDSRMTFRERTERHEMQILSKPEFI
From the text: Neuropeptide S receptor (NPSR), previously known as GPR154, is a recently de-orphanized G protein coupled receptor. Its endogenous ligand is the 20 amino acids peptide Neuropeptide S (NPS). […] NPS and its receptor are found in various tissues. Specifically they are highly expressed in brain areas that have been implicated in modulation of arousal, stress and anxiety. Central administration of NPS in mice produces an unusual profile of activity by inducing wakefulness and arousal, while at the same time suppressing anxiety. Therefore, NPSR may represent a novel drug target for the treatment of sleep and anxiety disorders. To identify NPSR antagonists, we developed a cell-based cAMP assay. NPS can stimulate the production of cAMP in Chinese hamster ovary cells stably expressing NPS receptor. This change in intracellular cAMP level can be detected by a homogeneous LANCE cAMP assay based on the TR-FRET (time resolved fluorescence resonance energy transfer) between a europium-labeled cAMP tracer complex and a cAMP-specific antibody labeled with Alexa Fluor 647. The europium-labeled cAMP tracer complex is formed by the tight interaction between Biotin-cAMP (b-cAMP) and streptavidin labeled with Europium-W8044 chelate (Eu-SA). Light pulse at 320 nm excites the europium of the cAMP tracer and the energy emitted is transferred to the Alexa molecule bound to the cAMP antibody, generating a TR-FRET signal at 665 nm. Residual energy from the europium will produce a light at 620 nm. The native unlabeled cAMP from cell lysates competes with the europium-cAMP tracer for antibody binding and reversely reduces the emission signal of Alexa by interrupting FRET between the two labeled molecules. Both emission signals from the FRET donor (620 nm) and the acceptor (665 nm) can be detected by a plate reader in the TRF mode. Expression of result in fluorescence ratio (665 nm/620 nm) helps to normalize differences due to cell density and reagent dispensing. This assay was successfully optimized to a 1536-well plate format. Select compounds from the primary screen (AID 1461) were chosen for confirmation based on potency, efficacy, SAR, and activity across other assays in PubChem and at NCGC. Other compounds are analogs of active compounds from the primary screen. […]
A Chinese hamster ovary (CHO) cell line stably expressing the NPS receptor (CHO-NPSR) was obtained from Dr. Heilig lab at NIAAA and maintained in F-12 Kaighn's media (Invitrogen, Carlsbad, CA, 21127) supplemented with 10 % FBS, 100 units/ml penicillin, 100 ug/ml streptomycin and 250 ug/ml geneticin at 37C, 5% CO2 in a humidified atmosphere. […] IC50 values were determined from concentration-response data modeled with the standard Hill equation. […]

IC50, active:
COc1ccc(C2c3c(ncn(CCN4CCOCC4)c3=N)Oc3ccc4ccccc4c32)cc1OC (centres undefined) 296 nM
O=C1OC(c2ccccc2)(c2ccccc2)N2CCN(C(=O)NCc3ccc(F)cc3)CC12 (centres undefined) 208 nM
CCC(C)(CCN1CCOCC1)N(Cc1cc2ccccc2n(C)c1=O)C(=O)C1CCCCC1 (centres undefined) 17.6 nM
Cc1c(P(=S)(c2ccccc2)c2ccccc2)[n+]2ccccc2n1C/C=C/c1ccccc1 22.1 nM
